Assay results published in PubChem BioAssay AID1159580 (chemical genetic matrix, 2015).
Among all 5,500 compounds or so, about 2,000 (36%) were called active. Another 18% or so got no clear call; they are omitted. Cut-off read from the data, not from the text of the source: active = normalized growth mostly below about 0.91 (no sharp cut-off); inconclusive = no clear call, values can overlap the other calls; inactive = mostly above about 0.92. The list shows a part of the results.

Test: chemical genetic growth profiling, strain panel (AID 1159580);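 note: tested at 20 µM; growth read once vehicle control cultures reached saturation at 30 °C; 1 = growth at the plate median or of vehicle wells; lower values mean less growth of the strain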
Settings: S. cerevisiae deletion strains, growth OD

Measured: normalized growth

COc1ccc2c(c[n+](C)c3c4cc5c(cc4ccc23)OCO5)c1OC
active: locus YAL040C, strain CLN3, stronger effect = lower value 0.583 | locus YER002W, strain NOP16, stronger effect = lower value 0.58 | locus YGR078C, strain PAC10, stronger effect = lower value 0.496 | locus YMR307W, strain GAS1, stronger effect = lower value 0.131 | locus YNL175C, strain NOP13, stronger effect = lower value 0.519 | locus YNL197C, strain WHI3, stronger effect = lower value 0.69 | locus YNL224C, strain SQS1, stronger effect = lower value 0.255 | locus YOR083W, strain WHI5 (second series), stronger effect = lower value 0.175
